# Source: PubChem BioAssay
# Values without a mark were called inactive. How the calls were made is not given here. Where a SMILES comes first, the peptide text is derived from it. The star is where a group is joined. Boc = CC(C)(C)OC(=O)*
# Target: Pantothenate synthetase (Mycobacterium tuberculosis (strain ATCC 25618 / H37Rv)) (UniProt P9WIL5)
# Assay: Recombinant Mtb pantothenate synthetase (PanC) inhibitors, coupled enzyme, confirmatory (AID 375);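 further: 0% = full reaction with vehicle and 100% = no enzyme background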
# Details: coupled enzyme assay; at 10 µM, active compounds read high
# Pantothenate synthetase (Mycobacterium tuberculosis (strain ATCC 25618 / H37Rv)), sequence (P9WIL5 whole entry, looked up): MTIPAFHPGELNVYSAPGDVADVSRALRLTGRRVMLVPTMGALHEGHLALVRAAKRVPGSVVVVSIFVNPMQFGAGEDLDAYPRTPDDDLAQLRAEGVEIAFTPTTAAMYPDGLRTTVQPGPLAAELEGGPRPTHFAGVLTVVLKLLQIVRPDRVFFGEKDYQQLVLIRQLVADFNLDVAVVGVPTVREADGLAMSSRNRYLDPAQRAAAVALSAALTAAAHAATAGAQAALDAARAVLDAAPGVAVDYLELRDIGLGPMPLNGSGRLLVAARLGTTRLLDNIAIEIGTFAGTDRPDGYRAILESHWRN
row,SMILES,inhibition
1,CCC(C)C(NC(=O)OC(C)(C)C)C(=O)NC(CC(C)C)C(N)=O (stereo not drawn) (Boc-Ile-Leu-NH2; configuration not given here),0%
2,COC(=O)CCC(NC(=O)c1cc(-c2ccc3c(c2)OCCO3)oc1C)C(=O)OC (centres undefined),0%
3,Cc1cc(NC(=O)CSc2nc(CCC3CCCC3)nc3ccccc23)no1,3%
4,CC(C)(C)c1ccc(-c2nnc(SCCC#N)n2C2CCCC2)cc1,0%
5,Cc1ccccc1CS(=O)(=O)Cc1ccc(C(=O)NCCCN2CCOCC2)o1,0%
6,COC(=O)c1nn(-c2ccc(-c3ccccc3)cc2)cc1O,0%
7,C=C(C)COc1ccc(-c2n[nH]c(C)c2-c2ccccc2)c(O)c1,0%
8,CCOC(=O)c1sc(N2C(=O)C(O)=C(C(=O)c3ccco3)C2c2ccccc2)nc1C (centres undefined),0%
9,CCOC(=O)C1CCCN(C/C(O)=C(\C#N)c2nc(-c3ccc(Cl)cc3)cs2)C1 (centres undefined),5%
10,COc1ccc(N2CCN(Cc3cc(=O)oc4cc(C)c(Cl)c(C)c34)CC2)cc1,6%
11,CCOC(=O)c1ccc(-n2c(=O)[nH]c3ccccc3c2=O)cc1,2%
12,CCS(=O)(=O)N1CCCC(C(=O)NCc2cccc(OC)c2)C1 (centres undefined),1%
13,O=C(CSc1nc2[nH]ncc2c(=O)n1-c1ccccc1Br)NCc1ccco1,1%
14,Cc1ccc(F)cc1NC(=O)Cc1nn(C)c(=O)c2ccccc12,1%
15,COc1cccc(C2C(C(=O)c3cc4ccccc4o3)=C(O)C(=O)N2CCN(C)C)c1OC (centres undefined),1%
16,COc1ccc(S(=O)(=O)NC(CC(=O)NCc2ccco2)c2ccco2)cc1 (centres undefined),3%
17,COc1cccc(C2C(C#N)=C(N)OC3=C2C(=O)CCC3)c1OC(=O)c1ccco1 (centres undefined),13%
18,COCc1[nH]nc2c1C(c1cc(OC)c(O)c(OC)c1)C(C#N)=C(N)O2 (centres undefined),0%
19,CCSc1ccccc1C(=O)NCc1ccc(S(N)(=O)=O)cc1,0%
20,CCOC(=O)Cn1nnnc1CN(Cc1ccc(OC)cc1)Cc1cc2cc(C)cc(C)c2[nH]c1=O,3%

row,SMILES,inhibition
1,CCC(=O)/C=C1\Sc2ccc(OC)cc2N1CCO,3%
2,N#Cc1cc2c(nc1SCC(=O)Nc1sc3c(c1C#N)CCC3)CCCCC2,0%
3,CCOC(=O)N1CCC(Nc2ncnc3c2cnn3-c2ccc(C)cc2C)CC1,3%
4,O=c1c(O)c(-c2ccc(O)cc2O)oc2cc(O)cc(O)c12,9%
5,CCc1nnc(NC(=O)CSc2nnc(-c3ccccc3OC)n2-c2ccccc2)s1,4%
6,Cc1ccc(/C=N/n2nnnc2N)o1,0%
7,COc1ccc(S(=O)(=O)Nc2ccc3c(c2)OCO3)cc1Cl,5%
8,CC1(C)NC(=O)N(CCCOc2ccc(Br)cc2Cl)C1=O,0%
9,CCC(C)(NC(=O)c1ccc(=O)[nH]c1)C(=O)NC1CCCC1 (centres undefined),0%
10,COc1ccccc1N(CC(=O)NCc1ccccc1)S(C)(=O)=O,0%
11,CN1CCN(C2=Nc3cc(Cl)ccc3Nc3ccccc32)CC1,8%
12,COC(=O)c1sc2ccccc2c1NC(=O)c1cccs1,2%
13,O=C(O)c1ccc(-c2ccc(O)c(F)c2)cc1,1%
14,Cc1nc2ccc(C(=O)O)cc2c2c1CC(C)S2 (centres undefined),0%
15,CCOc1ccc(C(=O)N(Cc2ccc(N(C)C)cc2)C2CCS(=O)(=O)C2)cc1 (centres undefined),0%
16,Nc1nonc1N1CCCCC1,0%
17,CCc1ncc(C(O)c2cccc(OC)c2OC)n1C (centres undefined),0%
18,COC(=O)[C@H](CCSC)NC(=O)Nc1cc(C)ccc1C,0%
19,CCn1cnc2cc(NCc3cccc(OC)c3O)ccc21,12%
